TDP1 block = qHTS Assay for Inhibitors of Tyrosyl-DNA Phosphodiesterase (TDP1); recombinant TDP1, AlphaScreen DNA substrate cleavage; Potency, µM (highest dose often 130 µM), without a hit: at the highest dose activity change, negative = inhibition, hits mostly inhibitors; 350,000 tested, 0.28% active; AID 485290, 2010; note: nearly all actives have a fitted effect of over 40% in size
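Signal: AlphaScreen proximity between streptavidin donor and anti-FITC acceptor beads on intact substrate. Reaction: Tdp1 1 nM, substrate 15 nM final, 5 min RT after 15 min compound preincubation.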
RECQ1 inh-1 = qHTS Assay for Inhibitors of RecQ-Like Dna Helicase 1 (RECQ1) | ATP-dependent DNA helicase Q1 (Homo sapiens), P46063 | RECQ1 DNA unwinding, red fluorescence kinetic read | Potency, µM (series often up to 57.3 µM), for the others: at the highest dose activity, negative = inhibition, usual class: inhibitors | 240,000 tested, 0.54% active | AID 2549, 2010;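 note: plate controls were vehicle for no effect and no enzyme for full effect; nearly all actives have a fitted effect of over 30% in size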
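50 nM RECQ1T1 preincubated 15 min with compound in Tris pH 8.0 buffer with MgCl2, DTT, Tween-20 and 2.5 ug/ml poly(dI-dC); started with 200 nM TAMRA/BHQ-2 forked duplex and 2 mM ATP. Unwinding read as fluorescence (525/598 nm), two reads 2 h apart.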
L3MBTL1 block = qHTS Assay for the Inhibitors of L3MBTL1. Potency, µM (doses to about 57.1 µM), for inactives: at the top dose activity, negative = inhibition, usual class: inhibitors. AlphaScreen L3MBTL1–H3K9me1 peptide binding. AID 485360, 2010. Lethal(3)malignant brain tumor-like protein 1 (Homo sapiens), Q9Y468. 230,000 tested, 0.66% active; note: nearly all actives have a fitted effect of over 60% in size
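First, the protein-peptide complex forms for 30 min at room temperature (L3MBTL1 50 nM, biotinylated H3K9me1 peptide 75 nM). Next, compounds are pin-transferred and incubated 30 min. Finally, AlphaScreen beads are added and read after 30 min.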
APE1 inh = qHTS Assay for Inhibitors of the Human Apurinic/apyrimidinic Endonuclease 1 (APE1); AID 2517, 2012; Potency, µM (series often up to 65.8 µM), for inactives: at the top dose activity change, negative = inhibition, usual class: inhibitors; 350,000 tested, 0.35% active; recombinant APE1, TAMRA/BHQ-2 abasic DNA cleavage fluorescence; DNA repair nuclease/redox regulator APEX1 (Homo sapiens), P27695;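 note: plate controls were vehicle for no effect and reference inhibitor for full effect; nearly all actives have a fitted effect of over 55% in size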
Target sequence (P27695 whole entry, looked up): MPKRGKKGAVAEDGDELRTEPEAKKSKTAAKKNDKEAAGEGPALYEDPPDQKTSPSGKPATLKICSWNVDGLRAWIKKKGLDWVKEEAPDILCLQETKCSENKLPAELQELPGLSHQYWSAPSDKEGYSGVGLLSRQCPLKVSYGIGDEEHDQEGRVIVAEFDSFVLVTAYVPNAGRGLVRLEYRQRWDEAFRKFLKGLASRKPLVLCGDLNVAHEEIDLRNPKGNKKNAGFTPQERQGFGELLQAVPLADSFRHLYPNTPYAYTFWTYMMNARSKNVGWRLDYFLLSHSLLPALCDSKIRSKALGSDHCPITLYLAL
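Enzyme (0.75 nM final) and test compound are incubated 15 min at room temperature before adding 50 nM quenched THF abasic-site duplex. Cleavage dequenches TAMRA, followed at 525/598 nm over three reads one minute apart.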
JMJD2E inh = qHTS Assay for Inhibitors of Human Jumonji Domain Containing 2E (JMJD2E) | JMJD2E catalytic domain, FDH-coupled NADH fluorescence (FDH is formaldehyde dehydrogenase) | 230,000 tested, 1.6% active | Potency, µM (series often up to 57.1 µM), inactives show at the highest dose activity change, negative = inhibition, usual class: inhibitors | Lysine-specific demethylase 4E (Homo sapiens), B2RXH2; active = well fitted inhibition curve with a large enough effect, not every such curve was filed as active; inconclusive = small, poorly fitted or top-dose-only effect, or another doubt; inactive = no such curve, though single readings can be large or run the other way;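 note: 0% = wells with enzyme and -100% = buffer wells without enzyme; nearly all actives have a fitted effect of over 50% in size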
Target sequence (B2RXH2 1-337 limits assumed): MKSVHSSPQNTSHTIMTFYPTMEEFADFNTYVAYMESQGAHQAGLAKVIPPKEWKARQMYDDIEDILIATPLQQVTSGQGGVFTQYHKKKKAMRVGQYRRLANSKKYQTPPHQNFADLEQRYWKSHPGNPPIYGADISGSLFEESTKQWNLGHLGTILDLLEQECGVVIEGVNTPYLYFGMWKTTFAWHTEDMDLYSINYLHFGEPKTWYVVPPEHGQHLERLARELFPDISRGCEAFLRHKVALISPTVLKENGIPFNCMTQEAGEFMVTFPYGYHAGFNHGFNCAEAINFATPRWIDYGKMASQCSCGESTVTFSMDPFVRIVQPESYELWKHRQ
BLM helicase inh = qHTS Assay for Inhibitors of Bloom's syndrome helicase (BLM). RecQ-like DNA helicase BLM (Homo sapiens), P54132. recombinant BLM DNA unwinding, fluorescence dequenching. Potency, µM (doses to about 56.1 µM), for the others: top-dose activity change, negative = inhibition, usual class: inhibitors. 350,000 tested, 0.2% active;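 note: plate controls were vehicle for no effect and no enzyme for full effect; nearly all actives have a fitted effect of over 35% in size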
RECQ1 conf = Confirmation qHTS Assay for Inhibitors of RecQ-Like Dna Helicase 1 (RECQ1); shares compounds with RECQ1 inh-1; RECQ1 helicase DNA unwinding, fluorescence; Potency, µM (series often up to 229 µM), without a hit: at the highest dose activity change, negative = inhibition, actives largely listed as inhibitors; 610 tested, 28% active; note: nearly all actives have a fitted effect of over 45% in size
ADP FP counter = Counterscreen for RECQ1 Inhibitors: ADP Fluorescence Polarization Displacement Assay | shares compounds with RECQ1 inh-1 | ADP fluorescence polarization displacement counterscreen | Potency, µM (titrated, usually from 228 µM), without a hit: at the highest dose activity change, negative = inhibition, most hits filed as inhibitors | 530 tested, 27% active | AID 2711, 2010; note: nearly all actives have a fitted effect of over 45% in size
RECQ1 inh-2 = Confirmation qHTS Assay for Inhibitors of RecQ-Like Dna Helicase 1 (RECQ1) - Round 2 Cherry Picks. shares compounds with RECQ1 inh-1. recombinant RECQ1 DNA unwinding, red fluorescence. Potency, µM (highest dose often 119 µM), inactives show at the top dose activity, negative = inhibition, most hits filed as inhibitors. 1,100 tested, 15% active. AID 504841, 2011; note: nearly all actives have a fitted effect of over 50% in size
* = called active by the depositor; i = inactive; ? = inconclusive; / = no result given; ! = not active in a repeat; [ ] = another dose, or the depositor's remark. The full list was thinned out, with hits kept by preference. Unless noted, calls come from the whole dose curve; as a rule, active = well fitted curve in the direction sought with a large enough effect; inconclusive = small, poorly fitted or top-dose-only effect, or another doubt; inactive = no such curve, though single readings can be large; an effect the other way counts as inactive or inconclusive. Unless noted, % is set by controls: 0 for no effect and ±100 for the full control effect; potency is the fitted concentration of half-maximal effect.

SMILES	TDP1 block	RECQ1 inh-1	L3MBTL1 block	APE1 inh	JMJD2E inh	BLM helicase inh	RECQ1 inh-2	others
Cc1nn(Cc2ccc(F)cc2)c(C)c1NC(=O)c1cc(-c2ccco2)on1	9.7%	?	-1.8%	-23.0%	-0.4%	-6.6%	?
COc1cc(/C=C2\Oc3cc(O)ccc3C2=O)ccc1O	/	?	/	-6.9%	?	-8.7%	79.4µM*
CC1CCC2(C1)N=C(Nc1nc3ccccc3o1)NC1=C2C(=O)CCC1 (centres undefined)	1.1%	/	/	/	/	/	/
CCC1=NN2C(=N)/C(=C/c3c(C)nn(-c4ccccc4)c3Cl)C(=O)N=C2S1	3.8%	-6.0%	-5.7%	7.2%	-5.1%	-13.3%	/
CC(C)CS(=O)(=O)c1oc(-c2ccc(F)cc2)nc1S(=O)(=O)c1ccccc1	2.5%	/	/	/	/	-12.2%	/
Cc1ccc(S(=O)(=O)N2CCC(C(=O)NCCN3CCCCCC3)CC2)cc1	2.8%	?	1.0%	-1.9%	-22.7%	2.6%	-14.2%
COc1ccc(-c2nc3cnc(Oc4cccc(Cl)c4)nc3n(C3CC3)c2=O)cc1	/	-0.8%	/	-0.3%	/	-1.1%	/
O=c1[nH]c(Nc2ccccc2)cc2ccccc12	11.4%	?	-46.7%	?	?	2.9%	?
Cc1ccc(/C=C/C(=O)c2ccc(N3CCOCC3)cc2)s1	2.6%	?	-19.3%	-5.3%	-10.3%	-5.8%	-26.1%
Clc1ccccc1CNc1ncnc2c1c(-c1ccccc1)cn2-c1ccccc1	2.6%	/	/	/	/	-7.6%	/
COc1ccc(OC)c(NC(=O)c2ccc(-c3csc(C)n3)cc2)c1	/	/	-4.4%	-22.1%	/	-21.4%	/
COc1cnc(-c2ccccn2)nc1Sc1ccc(Cl)cc1	-2.0%	-6.7%	-9.0%	3.6%	2.5%	-0.2%	/
CSc1nnc(-c2ccco2)c(-c2ccco2)n1	/	?	/	?	?	?	-28.7%
Nc1ccc(N2CCCCCC2)cc1	-5.3%	14.1µM*	17.8µM*	?	?	-12.4%	/	RECQ1 conf=-3.4%[114 µM]
CCCCN(C(=O)Cn1ncc(Cl)c(Cl)c1=O)c1c(N)n(CC(C)C)c(=O)[nH]c1=O	2.6%	28.2µM*	-28.7%	-5.2%	-2.6%	-18.3%	?
O=c1oc2ccccc2c2oc3cc(O)c(O)cc3c12	8.1%	25.1µM*	?	?	28.2µM*	10µM*!	35.5µM*
O=C(CSc1c2c(nc3ccccc13)CCCC2)NCc1ccco1	10.8%	14.1µM*	/	8.4%	?	-0.7%	-1.0%	RECQ1 conf=-6.5%[114 µM];ADP FP counter=?
O=C(C1COc2ccccc2O1)N1CCc2ccccc21 (centres undefined)	/	?	?	?	4.7%	-21.5%	12.6µM*
Oc1ccc(CNCc2ccccc2F)c2cccnc12	1.3%	/	/	/	/	/	/
O=C(O)CC(SCC(=O)NC1CCCc2ccccc21)C(=O)O (centres undefined)	5.6%	7.2%	-3.1%	-2.2%	-11.0%	1.3%	/	RECQ1 conf=1.3%;ADP FP counter=5.7%
COc1cccc(CNC(=O)COCc2cc(-c3ccc4c(c3)OCO4)on2)c1	2.5%	/	/	/	/	-1.0%	/
O=C(CSc1ncnc2scc(-c3ccccc3)c12)N1CCN(Cc2ccc3c(c2)OCO3)CC1	8.2%	12.6µM*	?	0.0%	1.4%	-17.1%	-23.9%	RECQ1 conf=?
CC(C)=C1C(=O)NN(c2ccc(F)c(Cl)c2)C1=O	2.9%	31.6µM*	-18.0%	-3.2%	3.3%	-1.8%	-12.2%
Cc1cccc(NS(=O)(=O)c2ccc3c(c2)CCN3C(=O)C2CCC2)c1	0.0%	/	/	/	/	-13.5%	/
O=C(Nc1nc(-c2ccccc2)cs1)Nc1ccc(F)cc1F	-5.4%	?	0.3%	-1.3%	3.4%	-11.8%	-11.2%
SMILES	TDP1 block	RECQ1 inh-1	L3MBTL1 block	APE1 inh	JMJD2E inh	BLM helicase inh	RECQ1 inh-2	others
C=C[C@@]1(C)CC(=O)[C@]2(O)[C@@]3(C)[C@H](O)CCC(C)(C)[C@@H]3[C@H](O)[C@H](OC(C)=O)[C@@]2(C)O1	8.2%	-14.0%	/	-6.3%	/	-0.5%	/
Cc1ccc(Nc2nnc(SCC(=O)NC(Cc3c[nH]c4ccccc34)C(=O)O)s2)cc1 (centres undefined)	-1.8%	i	-6.4%	-4.0%	-11.3%	-2.4%	/	RECQ1 conf=-2.9%;ADP FP counter=13.4%
CC(=O)c1cccc(S(=O)(=O)N2CCCC(c3nc(-c4ccc(C)o4)no3)C2)c1 (centres undefined)	7.0%	?	-4.5%	0.1%	-4.8%	-4.3%	-28.5%
O=[N+]([O-])c1ccc(O)c(C=Nc2ccc3c(c2)OCO3)c1	0.0%	20.9%	4.5%	14.7%	-21.7%	-8.8%	/
CCOC(=O)C(C)Oc1cccc2c(=O)n(CC(=O)NCc3ccc4c(c3)OCO4)ccc12 (centres undefined)	2.5%	-10.8%	-11.9%	13.9%	?	3.4%	/	RECQ1 conf=6.5%;ADP FP counter=?
CS(=O)(=O)c1ccc(-c2csc(N3CCC(C(N)=O)CC3)n2)cc1	/	/	/	-0.9%	/	/	/
Nc1c(C(=O)Nc2ccc(F)cc2)sc2nc(-c3ccco3)ccc12	-7.4%	22.4µM*	3.3%	?	?	-13.8%	-15.8%
CCn1c(C)[n+](CC)c2ccc(S(=O)(=O)N(C)C)cc21	5.1%	25.5%	0.6%	1.9%	?	0.9%	/
COc1ccc(-c2cc3nc(-c4ccccc4)cc(N4CCCC(O)C4)n3n2)cc1 (centres undefined)	-12.8%	?	38.4%	5.5%	?	-11.6%	-11.4%

Bioassay records deposited in PubChem by National Center for Advancing Translational Sciences (NCATS).
